Positions count from the first letter of the chain named. The full ranking holds about 16,000 sequences; the median of “ka relative to ugcaugu” is about 0.096, and the highest 2% start at about 0.35. The sample holds the highest values, similar sequences and a random draw of the others, so the mix is not that of the screen.
T1: RBFOX1 RRM RbFoxmut (Fox-RRM*) (Homo sapiens, UniProt Q9NWB1 109-208, R118D;E147R;N151S;E152T)
T1 sequence: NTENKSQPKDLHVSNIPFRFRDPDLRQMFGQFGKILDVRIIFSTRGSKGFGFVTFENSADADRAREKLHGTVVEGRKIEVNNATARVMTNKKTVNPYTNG

B1: AUUCCUA (DNA:RNA)
RNA: GGGAGACCGGAAUUCAGAUUGUCCAUUCCUAUUAAAUCCCGUCGUAGCCACCA
DNA 1: CAATCTGAATTCCGGTCTCCC
DNA 2: TGGTGGCTACGACGGGATT
B2: ACGGGGG (DNA:RNA)
RNA: B1 RNA with U26C, U27G, C28G, C29G, U30G, A31G
DNA 1: CAATCTGAATTCCGGTCTCCC
DNA 2: TGGTGGCTACGACGGGATT
B3: UCCUCGU (DNA:RNA)
RNA: B1 RNA with A25U, U26C, U27C, C28U, U30G, A31U
DNA 1: CAATCTGAATTCCGGTCTCCC
DNA 2: TGGTGGCTACGACGGGATT
B4: GUACUCA (DNA:RNA)
RNA: B1 RNA with A25G, U27A, C29U, U30C
DNA 1: CAATCTGAATTCCGGTCTCCC
DNA 2: TGGTGGCTACGACGGGATT
B5: CACUACA (DNA:RNA)
RNA: B1 RNA with A25C, U26A, U27C, C28U, C29A, U30C
DNA 1: CAATCTGAATTCCGGTCTCCC
DNA 2: TGGTGGCTACGACGGGATT
B6: UUAGGGA (DNA:RNA)
RNA: B1 RNA with A25U, U27A, C28G, C29G, U30G
DNA 1: CAATCTGAATTCCGGTCTCCC
DNA 2: TGGTGGCTACGACGGGATT
B7: AGCCGCU (DNA:RNA)
RNA: B1 RNA with U26G, U27C, C29G, U30C, A31U
DNA 1: CAATCTGAATTCCGGTCTCCC
DNA 2: TGGTGGCTACGACGGGATT
B8: GCUCAAC (DNA:RNA)
RNA: B1 RNA with A25G, U26C, C29A, U30A, A31C
DNA 1: CAATCTGAATTCCGGTCTCCC
DNA 2: TGGTGGCTACGACGGGATT
B9: UCGCGAA (DNA:RNA)
RNA: B1 RNA with A25U, U26C, U27G, C29G, U30A
DNA 1: CAATCTGAATTCCGGTCTCCC
DNA 2: TGGTGGCTACGACGGGATT
B10: UGACUUG (DNA:RNA)
RNA: B1 RNA with A25U, U26G, U27A, C29U, A31G
DNA 1: CAATCTGAATTCCGGTCTCCC
DNA 2: TGGTGGCTACGACGGGATT
B11: AUCCGCU (DNA:RNA)
RNA: B1 RNA with U27C, C29G, U30C, A31U
DNA 1: CAATCTGAATTCCGGTCTCCC
DNA 2: TGGTGGCTACGACGGGATT
B12: AAGCAUC (DNA:RNA)
RNA: B1 RNA with U26A, U27G, C29A, A31C
DNA 1: CAATCTGAATTCCGGTCTCCC
DNA 2: TGGTGGCTACGACGGGATT
B13: AAGCAUG (DNA:RNA)
RNA: B1 RNA with U26A, U27G, C29A, A31G
DNA 1: CAATCTGAATTCCGGTCTCCC
DNA 2: TGGTGGCTACGACGGGATT
B14: AAGCAUA (DNA:RNA)
RNA: B1 RNA with U26A, U27G, C29A
DNA 1: CAATCTGAATTCCGGTCTCCC
DNA 2: TGGTGGCTACGACGGGATT
B15: CCAUGCC (DNA:RNA)
RNA: GGGAGACCGGAAUUCAGAUUGUCCCCAUGCCUUAAAUCCCGUCGUAGCCACCA
DNA 1: CAATCTGAATTCCGGTCTCCC
DNA 2: TGGTGGCTACGACGGGATT
B16: GCAUCCC (DNA:RNA)
RNA: B15 RNA with C25G, G29C
DNA 1: CAATCTGAATTCCGGTCTCCC
DNA 2: TGGTGGCTACGACGGGATT
B17: GCCUGCC (DNA:RNA)
RNA: B15 RNA with C25G, A27C
DNA 1: CAATCTGAATTCCGGTCTCCC
DNA 2: TGGTGGCTACGACGGGATT
B18: GCAUGCC (DNA:RNA)
RNA: B15 RNA with C25G
DNA 1: CAATCTGAATTCCGGTCTCCC
DNA 2: TGGTGGCTACGACGGGATT
B19: GCAUGCG (DNA:RNA)
RNA: B15 RNA with C25G, C31G
DNA 1: CAATCTGAATTCCGGTCTCCC
DNA 2: TGGTGGCTACGACGGGATT
B20: GCAUGCA (DNA:RNA)
RNA: B15 RNA with C25G, C31A
DNA 1: CAATCTGAATTCCGGTCTCCC
DNA 2: TGGTGGCTACGACGGGATT
B21: ACAUGCG (DNA:RNA)
RNA: B15 RNA with C25A, C31G
DNA 1: CAATCTGAATTCCGGTCTCCC
DNA 2: TGGTGGCTACGACGGGATT
B22: GAUUGCA (DNA:RNA)
RNA: B15 RNA with C25G, C26A, A27U, C31A
DNA 1: CAATCTGAATTCCGGTCTCCC
DNA 2: TGGTGGCTACGACGGGATT
B23: CGAUGCA (DNA:RNA)
RNA: B15 RNA with C26G, C31A
DNA 1: CAATCTGAATTCCGGTCTCCC
DNA 2: TGGTGGCTACGACGGGATT
B24: GUCCGCA (DNA:RNA)
RNA: B1 RNA with A25G, U27C, C29G, U30C
DNA 1: CAATCTGAATTCCGGTCTCCC
DNA 2: TGGTGGCTACGACGGGATT
B25: GAAUGCA (DNA:RNA)
RNA: B15 RNA with C25G, C26A, C31A
DNA 1: CAATCTGAATTCCGGTCTCCC
DNA 2: TGGTGGCTACGACGGGATT
B26: GCAUUAA (DNA:RNA)
RNA: B15 RNA with C25G, G29U, C30A, C31A
DNA 1: CAATCTGAATTCCGGTCTCCC
DNA 2: TGGTGGCTACGACGGGATT
B27: ACGCACA (DNA:RNA)
RNA: B1 RNA with U26C, U27G, C29A, U30C
DNA 1: CAATCTGAATTCCGGTCTCCC
DNA 2: TGGTGGCTACGACGGGATT
B28: GCCGUUU (DNA:RNA)
RNA: B1 RNA with A25G, U26C, U27C, C28G, C29U, A31U
DNA 1: CAATCTGAATTCCGGTCTCCC
DNA 2: TGGTGGCTACGACGGGATT
B29: UCGUGAC (DNA:RNA)
RNA: B15 RNA with C25U, A27G, C30A
DNA 1: CAATCTGAATTCCGGTCTCCC
DNA 2: TGGTGGCTACGACGGGATT
B30: UCACAUA (DNA:RNA)
RNA: B1 RNA with A25U, U26C, U27A, C29A
DNA 1: CAATCTGAATTCCGGTCTCCC
DNA 2: TGGTGGCTACGACGGGATT
B31: GUAUGCA (DNA:RNA)
RNA: B15 RNA with C25G, C26U, C31A
DNA 1: CAATCTGAATTCCGGTCTCCC
DNA 2: TGGTGGCTACGACGGGATT
B32: AUAUGCA (DNA:RNA)
RNA: B15 RNA with C25A, C26U, C31A
DNA 1: CAATCTGAATTCCGGTCTCCC
DNA 2: TGGTGGCTACGACGGGATT
B33: GGAUGCA (DNA:RNA)
RNA: B15 RNA with C25G, C26G, C31A
DNA 1: CAATCTGAATTCCGGTCTCCC
DNA 2: TGGTGGCTACGACGGGATT

What follows are binders tested against T1, RBFOX1 RRM RbFoxmut (Fox-RRM*) (assay: EMSA; HiTS-Eq, 1 nM pool, 10 min; buffer printed only for the single-RNA assays: 10 mM Tris pH 7.5, 150 mM NaCl, 3.4 mM EDTA, 0.001% NP-40, 30 C). Conditions: tags: His6 N-terminal (pET28a); label: 5' 32P.
In short: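 Purified RbFox RRM, wild type or mutant, was incubated for 10 min in 50 µL with 1 nM of a 5′-radiolabelled RNA pool carrying 7 randomized nucleotides, whose flanks were annealed to DNA oligonucleotides, over a series of increasing protein concentrations. Unbound RNA was resolved on 8% native PAGE, cut out, reverse-transcribed, barcoded by PCR and sequenced on an Illumina HiSeq 2500. Relative association constants were derived from changes in read counts for each RNA species versus the control reaction and normalised to the cognate motif.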

| Binder | binding signal |
| --- | --- |
| B1 | 0.098 KA relative to UGCAUGU |
| B2 | 0.118 KA relative to UGCAUGU |
| B3 | 0.124 KA relative to UGCAUGU |
| B4 | 0.095 KA relative to UGCAUGU |
| B5 | 0.13 KA relative to UGCAUGU |
| B6 | 0.0529 KA relative to UGCAUGU |
| B7 | 0.0799 KA relative to UGCAUGU |
| B8 | 0.0746 KA relative to UGCAUGU |
| B9 | 0.105 KA relative to UGCAUGU |
| B10 | 0.272 KA relative to UGCAUGU |
| B11 | 0.121 KA relative to UGCAUGU |
| B12 | 0.196 KA relative to UGCAUGU |
| B13 | 0.715 KA relative to UGCAUGU |
| B14 | 0.0958 KA relative to UGCAUGU |
| B15 | 0.19 KA relative to UGCAUGU |
| B16 | 0.142 KA relative to UGCAUGU |
| B17 | 0.176 KA relative to UGCAUGU |

| Binder | binding signal |
| --- | --- |
| B18 | 0.651 KA relative to UGCAUGU |
| B19 | 0.872 KA relative to UGCAUGU |
| B20 | 0.828 KA relative to UGCAUGU |
| B21 | 0.139 KA relative to UGCAUGU |
| B22 | 0.171 KA relative to UGCAUGU |
| B23 | 0.158 KA relative to UGCAUGU |
| B24 | 0.107 KA relative to UGCAUGU |
| B25 | 1.03 KA relative to UGCAUGU |
| B26 | 0.141 KA relative to UGCAUGU |
| B27 | 0.105 KA relative to UGCAUGU |
| B28 | 0.0818 KA relative to UGCAUGU |
| B29 | 0.0717 KA relative to UGCAUGU |
| B30 | 0.112 KA relative to UGCAUGU |
| B31 | 0.574 KA relative to UGCAUGU |
| B32 | 0.208 KA relative to UGCAUGU |
| B33 | 0.24 KA relative to UGCAUGU |
